# Screening results as filed in PubChem BioAssay.
# The full list was thinned out, with hits kept by preference.
# FXIIa mix inh = blocks human factor XIIa in pooled compound mixtures; purified FXIIa, fluorogenic substrate; AID 684; inhibition, % at 5 µM; hit rate 0.2% among 62,000; P00748;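 note: 0% = enzyme without compound and 100% = no enzyme blank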
# HePTP inh = human HePTP phosphatase inhibition. P35236. recombinant HePTP phosphatase activity, OD absorbance. inhibition, % at 20 µM. hit rate 0.64% among 110,000. AID 521; in the data active = inhibition above about 50%;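 note: plate controls were vehicle for no effect and reference inhibitor for full effect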
# D1 mod = allosterically modulates the human D1 dopamine receptor | HEK293 D1, CRE-luciferase, dopamine EC30 potentiation; actives deviate in either direction | B-score at 10 µM | hit rate 5.9% among 58,000 | AID 641;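 active = luminescence count or its row- and column-corrected plate score outside the 99.7% band of the plate's sample wells, on either side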
# Target sequence (P21728 whole entry, looked up): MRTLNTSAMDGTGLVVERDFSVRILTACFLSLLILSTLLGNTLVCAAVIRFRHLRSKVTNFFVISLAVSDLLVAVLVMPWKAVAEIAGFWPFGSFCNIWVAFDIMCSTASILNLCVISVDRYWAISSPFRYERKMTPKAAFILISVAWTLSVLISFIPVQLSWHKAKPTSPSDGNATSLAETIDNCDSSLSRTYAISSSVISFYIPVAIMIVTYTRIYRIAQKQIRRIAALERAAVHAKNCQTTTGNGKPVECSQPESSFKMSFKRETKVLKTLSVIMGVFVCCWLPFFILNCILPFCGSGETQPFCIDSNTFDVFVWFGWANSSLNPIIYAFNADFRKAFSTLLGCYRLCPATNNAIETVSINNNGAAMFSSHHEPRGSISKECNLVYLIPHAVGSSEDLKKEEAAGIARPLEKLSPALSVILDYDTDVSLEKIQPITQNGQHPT
# Calb biofilm kill = kills Candida albicans biofilms; C. albicans biofilm + clotrimazole, Alamar Blue; hit rate 0.14% among 85,000; inhibition, % at 6 µM;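 active = inhibition above 20%; inactive = inhibition below 20%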;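 note: preformed 24 hr biofilms exposed to compound for 48 hr; 0% = biofilm without compound and 100% = blank killed by clotrimazole plus chlorhexidine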
# FXIa inh mix = factor XIa (human) inhibition, mixture screen; P03951; purified FXIa, fluorogenic substrate, pooled mixtures; inhibition, % at 5 µM; hit rate 0.19% among 62,000;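 note: each value is inhibition by a whole ten-compound pool holding the compound; 0% = enzyme with no mixture and 100% = wells lacking enzyme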
# TNAP act mid DEA = human TNAP activation, intermediate phosphate acceptor. 64,000 tested, under 10 active. purified TNAP, CDP-star luminescence, 100 mM DEA, 30 min; hits give high values; scale: 0 levamisole-inhibited, 1 vehicle-only enzyme. activation factor at 20 µM. P05186;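 active = activation factor of at least 2 at 20 µM, relative to controls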
# An asterisk follows results filed as active; . = no result given. Cut-off read from the data, not from the text of the source, unless noted: active = inhibition above about 20% (passing the limit was not always enough); inactive = the rest.
SMILES,FXIIa mix inh,HePTP inh,D1 mod,Calb biofilm kill,FXIa inh mix,TNAP act mid DEA
O=C(O)c1ccc(-n2c(O)c(/C=C3\C=Nc4ccccc43)sc2=S)cc1,.,57.4*,.,.,.,.
O=C1/C(=C/c2ccc(Br)o2)SC(=S)N1Cc1ccccc1,.,56.0*,.,.,.,.
c1ccc(CNc2ncnc3nc[nH]c23)cc1,.,.,.,5.7,.,.
COc1ccc(CCNC(=O)C2CCN(C(=O)N(C)C)CC2)cc1OC,9.8,-8.4,1.53,9.4,2.7,1
N#Cc1c(C(F)(F)F)cc(-c2cccs2)nc1SCC(=O)Nc1ccc(S(N)(=O)=O)cc1,.,73.2*,.,.,.,.
CC(=O)Nc1cccc(NC(=O)Nc2ccc(C(C)=O)cc2)c1,24.0,11.7,-1.67,5.7,25.3*,0.9
CCCN1Cc2cccc(C(=O)Nc3cc(OC)cc(OC)c3)c2C1=O,2.6,-2.6,0.0255,.,13.2,0.9
CC(=O)Nc1cc(C(=O)N2CCCC2)ccc1S(=O)(=O)c1ccc(Cl)cc1,.,.,.,3.4,.,.
Cc1ccc(/C=N/N2CCN(Cc3ccc(Cl)cc3)CC2)s1,.,-2.3,.,.,.,.
O=C(c1ccc(Br)s1)N1CCN(C/C=C/c2ccccc2)CC1,.,.,.,0.1,.,.
CSc1ccc(Cl)c(C(=O)Nc2c(C)n(C)n(-c3ccccc3)c2=O)c1,.,-6.0,.,.,.,.
c1ccc(-n2ncc3c(N4CCN(C5CCCCC5)CC4)ncnc32)cc1,.,-5.6,.,.,.,.
CC[n+]1c(/C=C/c2ccc([N+](=O)[O-])cc2)sc2ccccc21,.,-8.7,.,.,.,.
CCOC(=O)c1sc(NC(=O)c2c(C)nn(Cc3ccccc3)c2C)cc1C,-19.2,-2.6,-3.2*,5.2,-3.2,0.9
Cc1cc(C)c2cc(CN(CCO)C(=O)Nc3ccc(Cl)cc3)c(=O)[nH]c2c1,2.8,3.5,1.53,12.0,3.4,1
CCn1cc(/C=C(/C#N)C(=O)Nc2ccc(Cl)cc2)c2ccccc21,.,9.3,.,.,.,.
Cc1ccc(/C=N/c2nc3ccc(Br)cc3n2C)c(O)c1,.,-3.1,.,.,.,.
Cc1cc(C)c2c(n1)sc1c(N3CCOCC3)ncnc12,7.0,4.2,2.83*,5.7,6.7,0.9
Cc1ccc(/C=C/C(=O)Nc2nc(-c3ccccc3)c(C)s2)cc1,.,-16.6,.,.,.,.
O=c1cc(CO)oc(CN2CCN(c3cccc(C(F)(F)F)c3)CC2)c1O,.,.,.,5.0,.,.
CCOC(=O)C1=C(C)NC(=O)NC1c1ccsc1 (stereo unspecified),.,103.9*,.,-3.3,.,.
CC1CCN(c2ncnc3c2cnn3-c2ccccc2)CC1,5.4,10.9,-3.04*,3.5,12.3,0.9
O=S(=O)(c1ccc2oc3ccccc3c2c1)N1CCOCC1,.,.,.,4.2,.,.
CCOc1ccc(N=CC2=C(O)CC(c3ccccc3)CC2=O)cc1 (stereo unspecified),.,5.6,.,.,.,.
CCCC(=O)Nc1cnc(NC(=O)c2cccc(F)c2)cc1C,0.8,0.6,-3.14*,3.4,6.0,0.8
SMILES,FXIIa mix inh,HePTP inh,D1 mod,Calb biofilm kill,FXIa inh mix,TNAP act mid DEA
CCN1C(=O)/C(=C\c2cccc(O)c2)C(C(=O)OC)=C1C,.,-5.1,.,.,.,.
CCOc1ccccc1N1CCN(Cc2cccc(OC)c2O)CC1,-3.0,-15.0,-3.68*,-2.3,3.3,0.9
Cc1ccc(N=C2NC(=O)/C(=C/c3ccccc3F)S2)cc1,.,92.1*,.,.,.,.
COc1ccc(S(=O)(=O)N2CCN(Cc3ccc([N+](=O)[O-])cc3)CC2)cc1,.,56.6*,.,.,.,.
COc1ccc(NC(=O)c2cc3ccccn3n2)cc1,1.0,2.1,-4.74*,8.3,1.5,0.9
CCN(CC)c1ccc(-n2c(O)c(C3=c4ccccc4=NC3=O)sc2=S)cc1,.,-9.6,.,.,.,.
COc1ccc(Oc2c(C)oc3c(CN(C)C)c(O)ccc3c2=O)cc1,0.4,7.3,.,3.9,3.7,0.9
CCCN(c1ccc(C(C)C)cc1)S(=O)(=O)c1c(C)noc1C,34.8*,10.8,-0.438,7.3,7.8,0.9
COC(=O)c1c(NC(=O)Cc2cccs2)sc2c1CCCC2,5.4,6.0,2.74*,-2.0,10.8,0.9
CCN(CC)CCCN1C(=O)C(=O)/C(=C(/O)c2ccc3c(c2)OCCO3)C1c1ccc(C)o1 (stereo unspecified),2.0,13.5,2.31*,1.0,-4.5,0.9
Cc1sc(NC(=O)/C=C\C(=O)O)nc1-c1ccccc1,.,103.0*,.,.,.,.
COc1ccc(/C=C/C(=O)N2CCC(C)CC2)cc1Br,.,-5.2,.,.,.,.
O=C(CSc1nc2ccccc2s1)NCCO,.,3.7,.,.,.,.
O=C(/C=C\Nc1cccc(F)c1)c1ccc2c(c1)OCO2,-3.1,-4.9,-6.87*,8.6,4.4,1
c1ccc(Nc2nc(N3CCOCC3)nc(N3CCOCC3)n2)cc1,10.7,7.3,2.36,.,-21.5,0.9
CCCn1c(SCC(=O)c2cc(OC)ccc2OC)nc2c1c(=O)n(C)c(=O)n2C,-1.5,4.5,1.67,.,2.6,0.9
Cc1cccc(OCCSc2nc3ccccc3c(=O)[nH]2)c1,.,13.0,.,.,.,.
COc1ccc(CN2CCN(Cc3ccc4ccccc4c3)CC2)c(OC)c1,.,7.7,.,.,.,.
O=C1NC(=Nc2cccnc2)S/C1=C\c1cccc(F)c1,.,65.7*,.,.,.,.
CC(C)c1cc(Nc2nccs2)cc(C(C)C)c1O,.,83.7*,.,.,.,.
O=C(NCCN1CCCC1)c1ccc2c(=O)n(CCc3ccccc3)c(=O)[nH]c2c1,8.3,9.3,-3.73*,-3.5,-1.8,0.9
O=C(COC(=O)c1ccccc1C(F)(F)F)c1ccc(-c2ccccc2)cc1,.,-4.6,.,.,.,.
CCCCN(C)CCCNC(=O)c1cccc(N2CCCC2=O)c1,6.9,30.7,-5.76*,2.5,-2.3,1
O=C(O)CCCN1C(=O)/C(=C/c2cn(-c3ccccc3)nc2-c2cccc([N+](=O)[O-])c2)SC1=S,.,104.1*,.,.,.,.
CCOc1ccc(CCNC(=O)C2CCCN(C(=O)N(C)C)C2)cc1OCC (stereo unspecified),6.4,-7.6,-7.9*,.,27.9,0.9
SMILES,FXIIa mix inh,HePTP inh,D1 mod,Calb biofilm kill,FXIa inh mix,TNAP act mid DEA
CC(=O)CC(=O)NCc1ccc(F)cc1,.,2.1,.,.,.,.
O=C(c1ccncc1)N1CCN(C(=O)c2cccc(F)c2)CC1,.,-9.5,.,.,.,.
CSc1nsc(SCC(=O)Nc2ccccn2)n1,-16.7,-1.9,-0.0295,11.3,3.0,0.9
O=C(Nc1ccccc1)/C(=C\c1ccccc1)NC(=O)c1ccccc1Br,.,-3.2,.,.,.,.
O=C1C=CC(=NOC(=O)c2ccccc2)C=C1,.,-13.8,.,.,.,.
Cc1nc(NC(=O)c2ccccc2Br)sc1C,.,-0.9,.,.,.,.
CNC(=O)CSc1nnc(-c2cc(C)cc(C)c2)o1,-0.1,5.8,-3.23*,10.0,-1.5,1
Oc1ccc(Nc2nc(NCC3CCCO3)c3ccccc3n2)cc1 (stereo unspecified),-14.4,9.6,-2.88*,1.0,7.8,0.9
NS(=O)(=O)c1ccc(CCNC(=O)C2CCCN2C(=O)OCc2ccccc2)cc1 (stereo unspecified),.,.,-0.402,4.6,.,.
O=C(O)CN1C(=O)/C(=N/N2C(=O)CSC2=S)c2ccccc21,.,62.9*,.,.,.,.
COCCn1c(C)cc(C(=O)CSc2nnc3ccccn23)c1C,2.0,1.2,-7.25*,5.3,0.4,0.9
COc1ccc(/C=N/OCC(=O)N=Nc2c(O)n(CN(C)C)c3ccc(Br)cc23)cc1,.,103.6*,.,.,.,.
COc1ccc(C2=NOC(C(=O)N3CCN(c4ccccc4OC)CC3)C2)cc1 (stereo unspecified),7.7,4.7,-3.51*,8.0,-2.3,1
